# From PubChem
# CYP2C19 inhib = blocks human cytochrome P450 2C19 | CYP2C19 Supersomes, luciferin-H EGE luminescence, 30 min | inhibition, % at 5 µM | 96,000 tested, 21% active | AID 778;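 active means CYP2C19 inhibition above a set limit at 5 µM in the primary screen, cut at about 50% in these data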;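 further: plate controls were negative control wells for no effect and 2.5 mM tranylcypromine positive control for full effect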
# CYP2C19 act = cytochrome P450 2C19 (human) activation. P33261. 96,000 tested, under 10 active. recombinant CYP2C19, luciferin-H EGE luminescence; active compounds read high; 0 = fully inhibited enzyme, 1 = untreated enzyme. activation factor at 5 µM;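 active means activation factor of at least 2 at 5 µM in the primary screen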;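 further: 0 = wells with 2.5 mM tranylcypromine and 1 = vehicle-only wells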
# Measles CPE = protection of cells from measles virus; Measles virus-infected cells, CPE protection, absorbance; protection (pct of control), % at 4 µM; 140,000 tested, 1.5% active; AID 841; in the data active means protection mostly above about 24%, no sharp cut-off; inactive means mostly below about 26%
# CYP2C9 activ = increases human cytochrome P450 2C9 activity; 96,000 tested, 1.4% active; recombinant CYP2C9, luciferin-H conversion, luminescence; active compounds read high; factor 1 = untreated enzyme, 0 = blocked; P11712; activation factor at 5 µM;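 active means activation factor of 2 or more for CYP2C9 at a 5 µM dose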;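 further: 0 = sulfaphenazole-blocked wells and 1 = vehicle-only wells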
# Target sequence (P11712 whole entry, looked up): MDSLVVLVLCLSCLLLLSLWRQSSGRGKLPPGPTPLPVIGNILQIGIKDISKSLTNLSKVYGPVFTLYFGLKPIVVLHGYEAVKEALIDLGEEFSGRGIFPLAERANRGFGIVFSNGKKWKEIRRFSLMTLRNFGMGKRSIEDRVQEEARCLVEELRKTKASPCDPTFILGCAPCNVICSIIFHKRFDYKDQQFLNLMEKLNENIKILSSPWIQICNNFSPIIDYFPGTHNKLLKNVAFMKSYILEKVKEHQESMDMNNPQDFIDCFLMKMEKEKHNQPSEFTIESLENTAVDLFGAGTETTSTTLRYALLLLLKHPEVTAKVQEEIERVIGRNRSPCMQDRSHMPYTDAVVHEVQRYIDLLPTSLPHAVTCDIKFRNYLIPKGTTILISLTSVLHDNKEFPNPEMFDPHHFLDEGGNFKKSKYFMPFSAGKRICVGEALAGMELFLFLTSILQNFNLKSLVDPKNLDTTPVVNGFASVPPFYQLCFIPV
# CYP2C9 inhib = human CYP2C9 inhibition. AID 777. CYP2C9 Supersomes, luciferin-H conversion, luminescence. P11712. 96,000 tested, 20% active. inhibition, % at 5 µM;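 active means blocking of liver enzyme CYP2C9 beyond about 50% at 5 µM, limit read from the data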
# * marks the source's active call; other numbers are inactive results; x = no result given. The list is not random: actives were taken first. Their share in the collection is about 22%.
SMILES,CYP2C19 inhib,CYP2C19 act,Measles CPE,CYP2C9 activ,CYP2C9 inhib
CCOC(=O)c1c(-c2ccc(OCC)cc2)csc1NC(=O)CCN1C(=O)c2ccccc2C1=O,x,x,16,x,x
Cc1ccc(S(=O)(=O)CCc2nnc(NC(=O)c3ccccn3)s2)cc1,2,1,11,1,4
COc1cccc(/C=N/NC(=O)c2[nH]c(C)c(C(=O)N/N=C/c3cccc(OC)c3O)c2C)c1O,-8,1.1,28,1.1,-8
CC(=O)NCC(=O)OCN1C(=O)c2ccccc2C1=O,x,x,18,x,x
CCOC(=O)C1CCN(c2ncnc3c2[nH]c2cccc(OC)c23)CC1,61*,0.4,5,0.5,51*
CCS(=O)(=O)c1ccc2oc(SCC(=O)NCCC3=CCCCC3)nc2c1,44,0.6,11,0.3,72*
COc1ccc(C(=O)c2cnc3cc4c(cc3c2C)OCO4)cc1,95*,0.1,17,0.4,65*
CCC(C(=O)Nc1nccs1)(C(F)(F)F)C(F)(F)F,6,0.9,9,0.2,78*
O=C(Nc1nc(=S)ss1)c1ccc(Cl)cc1Cl,24,0.8,13,0.1,94*
O=C(OCn1ncc(Cl)c(Cl)c1=O)c1ccccc1Cl,78*,0.2,2,1.2,-17
O=C(NC1CCCCCCC1)C1CCCN(S(=O)(=O)c2cnc[nH]2)C1 (stereo not drawn),87*,0.1,17,0.5,55*
Cc1cc(=O)n2[nH]c(=O)c(N=Nc3ccccc3)c2[nH]1,-3,1,4,1.1,-10
Fc1ccc2nc3n(c2c1F)CCCCCC3,49,0.5,10,0.9,5
CCOc1ccc(C(OC(=O)c2ccco2)C(=O)NCc2ccc(C)cc2)cc1 (stereo not drawn),12,0.9,5,0.6,44
O=C(COC(=O)c1ccccc1)NCc1ccco1,11,0.9,26*,1.2,-16
COC(=O)c1ccc(NC(=S)NCCc2ccccc2)cc1,x,x,11,x,x
CC(NC(=O)/C=C/c1ccco1)c1nc2ccccc2n1Cc1ccccc1F (stereo not drawn),x,x,17,x,x
CN(C)C(=O)N1CCCC(C(=O)NCCc2ccccc2)C1 (stereo not drawn),22,0.8,16,0.9,9
CC(=O)NCc1ccc(C(=O)CSc2nnc(-c3ccncc3)n2Cc2ccccc2)o1,x,x,9,x,x
Cc1nn(Cc2ccc(Cl)cc2)c(C)c1NC(=O)CSc1n[nH]c(C)c1[N+](=O)[O-],x,x,4,x,x
CC1CCCCC1NS(=O)(=O)c1ccc(S(=O)(=O)N2CCCC2)cc1 (stereo not drawn),79*,0.2,15,0.2,79*
Cc1cccc(NC(=O)C23CCC(C)(C2Br)C3(C)C)c1 (stereo not drawn),8,0.9,12,0.9,11
CCC(=O)Nc1cc(C(=O)OCC(=O)c2ccc(Cl)cc2Cl)ccc1C,22,0.8,11,1.7,-68
O=C(CCCn1c(=O)c2sccc2n(CC(=O)OCc2ccccc2)c1=O)NCc1ccco1,51*,0.5,1,1,2
N#CCCN(Cc1ccccc1)C(=S)NC(=O)c1ccccc1,34,0.7,25,0.1,93*
SMILES,CYP2C19 inhib,CYP2C19 act,Measles CPE,CYP2C9 activ,CYP2C9 inhib
Cc1cccc(NC(c2ccc(C)s2)c2ccc3ccc(C)nc3c2O)n1 (stereo not drawn),x,x,9,x,x
COc1cccc(NC(=O)CSc2nnc(-c3cc(-c4ccccn4)nc4ccccc34)o2)c1,7,0.9,6,0.8,18
COc1cc(-c2nnn(CC(=O)NC3CCS(=O)(=O)C3)n2)ccc1OCc1ccccc1 (stereo not drawn),52*,0.5,x,0.3,69*
N#Cc1cn(CC(=O)NCCc2c[nH]c3ccccc23)c2ccccc12,50*,0.5,5,0.3,66*
c1cc(-c2nnc3sc(C4CCCCC4)nn23)ccn1,88*,0.1,5,0.8,21
COC(=O)[C@H](Cc1ccccc1)NC(=O)NCCC1=CCCCC1,69*,0.3,23,0.4,62*
Cc1cccc(-n2nc3c(c2NC(=O)c2ccco2)CSC3)c1C,20,0.8,28*,0.6,42
CCOC(=O)C1(CC)CC(CSc2nc3ccccc3[nH]2)OC1=O (stereo not drawn),52*,0.5,16,0.2,82*
CCOC(=O)c1sc(NC(=O)CSc2nnnn2-c2ccccc2)c(C(=O)OCC)c1C,10,0.9,7,0.5,49
CC1Oc2ccccc2N(Cc2ccccc2F)C1=O (stereo not drawn),90*,0.1,5,0.3,67*
Clc1ccc(OCc2nc(-c3ccc(Br)o3)no2)cc1,-12,1.1,16,1.3,-25
COc1ccc2c(Cl)c(C(=O)NN)sc2c1,82*,0.2,38,0.4,56*
[O-][n+]1onc2c3ccnnc3ccc21,-9,1.1,26,1,-5
COc1ccc(-n2c(C)cc(/C=C3\C(=O)NN(c4ccccc4)C3=O)c2C)cc1,x,x,99*,x,x
CCC(Sc1nc2n[nH]c(C)c2c(=N)n1-c1cccc(Cl)c1C)C(=O)N(CC)CC (stereo not drawn),4,1,2,0.4,59*
O=C1C2C3C=CC(C3)C2C(=O)N1Cc1ccccc1 (stereo not drawn),84*,0.2,3,0.8,19
Cc1ccccc1Oc1ccc(Oc2ccccc2C)nn1,26,0.7,1,1.6,-61
NC(=O)c1cc2cc(Cl)ccc2oc1=Nc1cccc(C(F)(F)F)c1,x,x,4,x,x
Cc1noc(C)c1S(=O)(=O)N1CCCC(C(=O)NCCc2ccc(Cl)cc2)C1 (stereo not drawn),69*,0.3,18,0.6,44
COc1ccc(S(=O)(=O)N2CCCCC2C(=O)O)cc1 (stereo not drawn),x,x,11,x,x
Cc1ccc(C(=O)CSc2ncnc3sc4c(c23)CCC(C)C4)cc1 (stereo not drawn),x,x,30,x,x
CCC1C(C#N)=C(N)OC2=C1C(=O)CC(C)(C)C2 (stereo not drawn),x,x,0,x,x
CC1CCCCN1CCNC(=O)C1CCN(S(=O)(=O)c2cccc3cccnc23)CC1 (stereo not drawn),17,0.8,8,0.9,8
Cc1c(C(=O)N2CCN(C)CC2)oc2c1C(=O)CC(C)(C)C2,-6,1.1,3,1.2,-23
CCc1ccc(NC(=O)CSc2nc3cc(C(=O)OC)ccc3c(=O)n2CC2CCCO2)cc1 (stereo not drawn),20,0.8,4,0.5,46
SMILES,CYP2C19 inhib,CYP2C19 act,Measles CPE,CYP2C9 activ,CYP2C9 inhib
O=C(Cn1nnc2c(cnn2-c2ccccc2)c1=O)N1CCN(c2ccccc2F)CC1,-17,1.2,25,1,2
O=S(=O)(NCc1ccncc1)c1ccc(S(=O)(=O)NCC2CCCO2)cc1 (stereo not drawn),56*,0.4,4,0.1,89*
Cc1onc(-c2ccccc2Cl)c1C(=O)NCc1ccccc1,88*,0.1,2,0.4,58*
Cc1ccc(N2CC(C(=O)Nc3nnc(SCC(=O)Nc4nc(C)cs4)s3)CC2=O)cc1 (stereo not drawn),x,x,4,x,x
COc1ccc(C(C)(C)C)cc1NC(=O)C1C2C=CC(C2)C1C(=O)O (stereo not drawn),16,0.8,34*,0.9,7
COc1ccc(OC)c(N2C(=O)CC(Cc3ccc(Cl)cc3)C2=O)c1 (stereo not drawn),x,x,7,x,x
